# Source: PubChem BioAssay AID1578 (Sanford-Burnham Center for Chemical Genomics, 2009)
# Hit rate of the full screen: of about 290,000 compounds, about 3,000 (1%) were called active. For the sample, actives were picked, then their nearest neighbours and some compounds at random. Values without a mark were called inactive. No stated cut-off is given here; in the data, active means inhibition mostly above about 36% (no sharp cut-off); inactive means mostly below about 34%.
# Experiment: NOD1 signaling inhibitors, primary screen, cell-based, luminescence, uHTS (AID 1578);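 further: HEK-293T reporter cells stimulated with the NOD1 agonist gamma-tri-DAP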
# Conditions: NOD1-driven NF-kB luciferase reporter cells, at 4 µM, active compounds read high
row,SMILES,inhibition
1,C=CCO/N=C/C1C(=O)CC(C)(C)CC1=O,-25.9%
2,Cc1ccc(C(=O)N2CCN(c3ccccc3)CC2)cc1S(=O)(=O)N1CCCC1,3.9%
3,Cc1ccc(C(=O)Nc2ncn[nH]2)cc1,-32.8%
4,CC(C)N(C(=O)CSc1nnc(NC(=O)C2CCC2)s1)C(C)C,-7.8%
5,CCOc1ccccc1NC(=S)NC(=O)C1CCCCC1,-8%
6,CC1CN(S(=O)(=O)c2ccc(C(=O)Nc3ccc(S(=O)(=O)Nc4ncccn4)cc3)cc2)CC(C)O1 (centres undefined),-34.7%
7,COc1ccc(CCNC(=O)CSc2nc3c(c(=O)n(C)c(=O)n3C)n2C)cc1OC,-28.4%
8,CC(C)(C)c1cc(CN2CCC(O)CC2)cc(C(C)(C)C)c1O,36.7%
9,CCOC(=O)c1c(NC(=O)CSc2nnc(C)c(=O)[nH]2)sc2c1CCCC2,11.2%
10,O=C1c2ccccc2C(=O)C12OC2c1cccc2ccccc12 (centres undefined),-22.4%
11,COc1ccc(-c2csc(-c3[nH]cnc3N)n2)cc1,-36.1%
12,Clc1ccc(/C=C/c2ncc[nH]2)c(Cl)c1,-2%
13,Cc1ccc(C2=NN(C(=O)CCl)C(c3ccco3)C2)o1 (centres undefined),-45.6%
14,O=C(O)c1ccc(S(=O)(=O)c2ccc3c(c2)C(=O)N(c2ccc(Br)cc2)C3=O)cc1,-8.2%
15,COc1ccc(-n2c(Cc3cccn3C)nnc2SCC(=O)Nc2ccc(Cl)cc2)cc1,39.9%
16,Cc1ccc(S(=O)(=O)c2nc(S(=O)(=O)c3ccccc3)sc2N2CCN(CCO)CC2)cc1,18%
17,CCCn1c(=N)n(CC(O)c2ccco2)c2ccccc21 (centres undefined),1.5%
18,Cc1c(CCC(C)C)c(=O)n2c([nH]c3ccccc32)c1C#N,91.2% (active)
19,Cc1[nH]nc2c1C(c1ccsc1)C(C#N)=C(N)O2 (centres undefined),-7.7%
20,CCn1c2ccccc2c2cc(/C=N/NC(=O)c3cc(O)cc(O)c3)ccc21,58.8% (active)
21,COc1ccc(NC(=O)CN(c2ccc(OC)cc2)S(=O)(=O)c2c(C)nn(C)c2C)cc1,-15.1%
22,Cc1ccsc1/C=N/n1cnnc1,-5.7%
23,Cc1nccn1CC(O)COc1ccc([N+](=O)[O-])cc1 (centres undefined),-5.8%
24,CC/C=C/C(=O)N1CC2(CC(c3cccc(NC(=O)c4ccccc4)c3)=NO2)C[C@@H]1C(N)=O (some centres undefined),20.5%

row,SMILES,inhibition
1,COc1ccc(Br)cc1CNC(=O)CN1C(=O)C(c2ccccc2)Oc2cccnc21 (centres undefined),18.1%
2,COC(=O)c1ccccc1NC(=O)C(C)n1nc(C)c2c(C)n(-c3ccccc3)nc2c1=O (centres undefined),7.4%
3,COc1cc2c(cc1OC)C(c1cc(Br)ccc1F)N(C(=O)CCl)CC2 (centres undefined),37.2% (active)
4,Oc1ccc(NC(=S)N=Nc2c(O)[nH]c3ccccc23)cc1,-25.5%
5,COCCCNc1ncnc2c1[nH]c1ccccc12,-16.9%
6,O=C(Nc1ccccc1)c1cc2ccccc2c(=O)s1,63.7% (active)
7,COc1cc(C(=O)Nc2sc(C)c(C)c2C(=O)O)cc(OC)c1OC,-18.1%
8,Cc1nnc(SCCn2c(N3CCCC(C)C3)nc3c2c(=O)[nH]c(=O)n3C)s1 (centres undefined),-9.1%
9,CC1=NN(c2cccc(C(=O)O)c2)C(=O)/C1=C\C=C/c1ccccc1,58.9% (active)
10,COc1cc2c(cc1OC)CN(C(=O)CSc1nc(C)cc(C)c1C#N)CC2,54.2% (active)
11,CCOC(=O)c1c(C)[nH]c(C(=O)CN2C(=O)NC(C)(CC(C)C)C2=O)c1C (centres undefined),-30.4%
12,CCCCCCNC(=O)CCc1nc2cccnc2n1Cc1ccc(OC)cc1,-10.4%
13,CN1C=C/C(=C\c2cc[n+](C)c3ccccc23)c2ccccc21,20.8%
14,N#C/C(=C\c1ccccc1[N+](=O)[O-])C(=O)NCc1ccccc1,-5%
15,N#C/C(=C\C=C\c1ccccc1)C(=O)NCc1cccnc1,68.7% (active)
16,C=CCn1c(SCCCc2ccccc2)nc2c1c(=O)[nH]c(=O)n2C,-1.2%
17,Nc1ccc(S(=O)(=O)Nc2nc3ccccc3o2)cc1,-21.3%
18,O=C(Cn1ncc(Cl)c(Cl)c1=O)N1CCN(S(=O)(=O)c2ccc3ccccc3c2)CC1,48.9%
19,CCOC(=O)C1=C(C)NC(=O)NC1c1cc2c(cc1Br)OCO2 (centres undefined),-20.8%
20,COc1cc(C(=O)Nc2sc3c(c2C(=O)O)CCC3)cc(OC)c1OC,7.5%
21,O=S(=O)(/N=C(/Nc1cc(N2CCOCC2)ncn1)c1ccccc1)c1ccccc1,0.2%
22,COCCNC(=O)c1cc(Sc2nnc(C)s2)nc2ccccc12,-10.4%
23,O=C(COC(=O)CCSc1ccccc1)Nc1ccc(F)cc1Cl,-14%
24,Cc1ccc(S(=O)(=O)/N=C(/Nc2ccc3[nH]c(=O)[nH]c3c2)c2ccc(F)cc2)cc1,3.8%

row,SMILES,inhibition
1,CCOC(=O)C1(Cc2ccc(OC)cc2)CCN(C(=O)CCn2cccn2)CC1,1.1%
2,NC(=O)C(C(=O)/C=C/c1ccc(Cl)cc1)=C1SCCS1,60.5% (active)
3,CCCCCCCCOC(=O)C(NC(=O)CCC(=O)Nc1ccc(S(N)(=O)=O)cc1)C(O)c1ccccc1 (centres undefined),-2.4%
4,Cc1ccccc1C1c2[nH]c3ccccc3c2CCN1CCCn1cccn1 (centres undefined),53.6% (active)
5,O=C1c2ccccc2C2=Nc3ccccc3SC(c3ccccc3F)C12 (centres undefined),36.8%
6,Cc1ccccc1-n1c(C)cc(/C=N/Nc2ccc([N+](=O)[O-])cn2)c1C,-119%
7,CCCCn1c(CCC(=O)O)nc2c1c(=O)[nH]c(=O)n2CCC,-15.7%
8,O=C(CCC(=O)NCCCc1ccccc1)NCCCc1ccccc1,80.7% (active)
9,O=C(Nc1cccc(-c2nnc(-c3ccccc3)o2)c1)C1CC1,2.9%
10,Cn1nnnc1SCC(=O)N1CCN(C(=O)c2ccco2)CC1,-32.2%
11,COc1cccc(N(C(=O)c2sc(C)nc2C)C(C(=O)NCC2CCCO2)c2ccccc2)c1 (centres undefined),-28.5%
12,CCCCC[n+]1cccc2c3ccccc3ccc21,33.7%
13,O=C(Nc1cccc2[nH]ncc12)c1ccc(F)cc1,-0.2%
14,CCCc1nnc(SCC(=O)O)n1CC,-9.2%
15,O=C(NCCc1ccccc1)c1ccc2nccnc2c1,66.7% (active)
16,Cc1ccc(NC(=O)CCn2cnc3cc(C)c(C)cc32)cc1,-8.2%
17,COc1ccc([N+](=O)[O-])cc1N(CC(=O)NCC1CCCO1)S(C)(=O)=O (centres undefined),-19.1%
18,CC(C)NC(=O)C1CCN(C2CCN(C(=O)c3cc4c(s3)CCCCC4)CC2)CC1,-13.9%
19,Nc1c(N2CCCC2)c2ccccc2oc1=O,-10.9%
20,CC1CC2(CCCC2)Nc2ccc(F)cc21 (centres undefined),-2%
21,COc1ccc(Cl)cc1NC(=S)NCCc1c[nH]c2ccccc12,-12.7%
22,Nc1nonc1-n1nnc(C(=O)N/N=C/c2ccc(OCc3ccccc3)cc2)c1COc1ccc(F)cc1,-0.6%
23,CCc1cc(-c2nc(N)ncc2-c2ccc(Br)cc2)c(O)cc1OC,-5.1%
24,COc1ccccc1C(=O)Nc1ccccc1C(=O)N1C(C)CCCC1C (centres undefined),-5%

row,SMILES,inhibition
1,CCOc1c(Br)ccc2c1sc1nc[nH]c(=O)c12,66.7% (active)
2,O=C(COc1ccc(Br)cc1)NCCCn1ccnc1,62.4% (active)
3,CS(=O)(=O)c1ccc2nc(NC(=O)c3ccc(NS(=O)(=O)c4ccc(F)c(F)c4)cc3)sc2c1,-2.4%
4,CCn1c(=O)cc(OCC(=O)NCc2cccs2)c2ccccc21,-18.7%
5,CC1Sc2ccc(Cl)cc2-c2nc(N)ncc21 (centres undefined),50.5% (active)
6,COCCn1c(SCC(=O)Nc2cccc(C(=O)OC)c2)nc2ccccc2c1=O,2.6%
7,Cc1cccnc1NC(=O)c1cccc(S(=O)(=O)N2CCCc3ccccc32)c1,-13%
8,Cc1ccc2oc(-c3ccc(NC(=O)c4cccnc4)cc3)nc2c1,-27.5%
9,CCOC(=O)c1c(C)[nH]c(C(=O)CSc2nc(C)cc(C)n2)c1C,-15.5%
10,COCCn1c(C)cc(C2=NNC(=NC3CC3)SC2)c1C,107% (active)
11,COc1ccc(OC)c(Nc2nc(NCc3ccco3)nc(N)c2[N+](=O)[O-])c1,-6.4%
12,COc1ccc2c(c1OC)C(=O)N(c1cccc(C(F)(F)F)c1)C2,-67.5%
13,O=C(CN1CC[n+]2c(-c3ccccc3)csc21)c1ccc(Br)cc1,-9.1%
14,O=C(Cn1[nH]c(=O)c2ccccc2c1=O)Nc1cccc(S(=O)(=O)N2CCCCCC2)c1,55% (active)
15,CCN(CC)C(=S)Sc1c(-c2ccccc2)c2cc(Cl)ccc2[nH]c1=O,78.1% (active)
16,CN(c1cccc(Cl)c1)S(=O)(=O)c1cccc(C(=O)Nc2nc3ccccc3[nH]2)c1,53%
17,Cc1cc(-c2ccc(C)c(S(=O)(=O)NCCCN3CCN(c4ccccc4)CC3)c2)on1,17.3%
18,Cc1ccc(S(=O)(=O)NC(Cc2ccccc2)C(=O)O)cc1 (centres undefined),-30.6%
19,COc1ccc(OC)c(NC(=O)NNC(=O)CCCOc2ccc(Cl)cc2C)c1,-14%
20,Cc1cc(-c2ccc(C)c(S(=O)(=O)NCc3ccc(Br)cc3)c2)on1,72.5% (active)
21,CN(C)c1ccc(-n2cccc2/C=C/[N+](=O)[O-])cc1,-0.1%
22,COCCNC(=O)C(C)N1c2cccc3cccc(c23)S1(=O)=O (centres undefined),-37.7%
